In PubChem BioAssay AID588855 (National Center for Advancing Translational Sciences (NCATS), 2011):
The campaign covered roughly 410,000 compounds. About 5,000 (1.2%) were called active. Where a call stands in place of a potency, no number is given. About 13% were inconclusive and are not listed. Calls follow the shape of the dose curve; as a rule, active = well fitted inhibition curve with a large enough effect; inconclusive = small, poorly fitted or top-dose-only effect; inactive = no such curve, though single readings can be large or run the other way. Only a selection was taken, and actives are over-represented in it overall.

Assay: qHTS for Inhibitors of TGF-b; also: nearly all actives have a fitted effect of over 65% in size
Conditions: HepG2 CAGA-GFP TGF-b/SMAD3 reporter, GFP fluorescence, 18 h, TGF-beta stimulated, 500 pg/mL final; series mostly up to 46.1 µM
Procedure, shortened: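 HEPG2 CAGA-GFP, 1000 cells/well; 2 h settle, 37 C; cpd via pin tool; TGF-b 500 pg/mL final; 18 h, 37 C; GFP imaging ex488/em500-530; %Activity normalised to -TGF-b and +DMSO controls; CRC fit, curve class.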
Potency is read from the fitted curve at half-maximal effect.

SMILES | Potency
CC1=C(C(=O)N(C(C)C)C(C)C)CC(CC(=O)NCCCCc2ccccc2)C(=O)N1CCC1=CCCCC1 (stereo not given) | 12.6 µM (active)
Cc1ccc(C(=O)Nc2ccc(OCc3cc(=O)n4c(C)csc4n3)cc2)cc1 | inactive
CCCOc1ccccc1C1CC(=O)Nc2cc3c(cc21)OCO3 (stereo not given) | 7.08 µM (active)
CCCc1nn2c(=O)cc(COC(=O)c3ccc(NC(=O)COc4ccc(F)cc4)cc3)nc2s1 | inactive
COc1cc(NC(=O)c2noc3c2CSc2ccccc2-3)cc(OC)c1OC | inactive
Clc1ccc2c(c1)C1=C(C(c3ccncc3)O2)C(c2ccc(Br)cc2)n2ncnc2N1 (stereo not given) | 3.98 µM (active)
Cc1cccc(NC(=O)c2ccc([N+](=O)[O-])o2)c1 | 11.2 µM (active)
CC(C)(C)c1ccc(C(=O)NCC(c2ccc(Cl)cc2)N2CCOCC2)cc1 (stereo not given) | inactive
COc1cc(C(=O)CCc2ccc3c(c2)OCO3)cc(OC)c1OC | inactive
O=C(Cc1cccs1)NCc1cccc(C(F)(F)F)c1 | inactive
CCN(CC)S(=O)(=O)c1ccc(N2CCCC2)c(NC(=O)c2ccc([N+](=O)[O-])o2)c1 | 11.2 µM (active)
COc1ccc(OCCn2cc(C(=O)C3CCCCC3)c3ccccc32)cc1 | inactive
Cc1ccc(CN2CCC(CNC(=O)c3cnn(-c4ccc(C)cc4)c3C3CCN(C(=O)OC(C)(C)C)CC3)CC2)cc1 | inactive
CN1CCN(CCCCOc2cccc3ccccc23)CC1 | inactive
CCc1cc2c(cc3c(=O)n(CC(=O)NCCc4ccc(OC)c(OC)c4)ncn32)s1 | inactive
CN(c1ccccc1)S(=O)(=O)c1cc(C(=O)Nc2nc3ccccc3[nH]2)ccc1Cl | inactive
O=C(CCc1ccc(O)cc1)NN=Cc1cc(Br)ccc1O | inactive
Oc1c(C(c2ccccn2)N2CCOCC2)ccc2cccnc12 (stereo not given) | 3.98 µM (active)
CCOc1cc(C(=O)Nc2nnc3n2CCS3)cc(OCC)c1OCC | inactive
CC(C)C[C@H]1CNC(=S)N1C[C@H]1CCCN1C[C@H](Cc1ccc(O)cc1)N1C[C@H](Cc2ccc(O)cc2)N(CC2CCCCC2)C1=S | 15.8 µM (active)

SMILES | Potency
CCCCS(=O)(=O)c1oc(-c2cccs2)nc1S(=O)(=O)c1ccccc1 | 3.16 µM (active)
CC1(C)C=Cc2c(ccc(C(=O)/C=C/c3ccccc3)c2O)O1 | inactive
COc1ccccc1N1CCN(C2C(=O)c3ccccc3N2C(C)=O)CC1 (stereo not given) | inactive
CC1=C(c2ccc(Cl)cc2)S(=O)(=O)N=C1N1CCN(c2cc(C)ccc2C)CC1 | inactive
COc1ccc(CCNC(=O)c2cn(C)c3ccc(S(=O)(=O)N(C)C4CCCCC4)cc3c2=O)cc1OC | inactive
COc1ccc(NC(=O)c2sc3nc(-c4cc5cccc(OC)c5oc4=O)[nH]c(=O)c3c2C)cc1 | inactive
Cc1ccc(CSc2nc3cccnc3n2Cc2ccc(C(=O)NC3CC3)cc2)cc1 | inactive
Cc1cccc(NC(=O)c2ccc3nc(C(C)C)oc3c2)c1C | inactive
C=C1C(=O)[C@]23C[C@H]1CCC2[C@@]1(C)C(C[C@@H]3O)[C@](C)(C(=O)O)CC[C@@H]1O (stereo not given in full) | 10 µM (active)
Cc1c(CNC(C)c2ccccc2)c(C(=O)O)c(C)n1Cc1c(F)cccc1Cl (stereo not given) | inactive
CCc1ccc(NC(=O)c2nn(-c3ccc(C)cc3)c(=O)n(C)c2=O)cc1 | inactive
COc1ccc(C(F)(F)F)cc1NC(=O)c1sc2nc(-c3cccs3)ccc2c1N | inactive
CCOc1ccc(N(CC)S(=O)(=O)N2CCCC(C(=O)Nc3ccc(C(C)=O)cc3)C2)cc1 (stereo not given) | inactive
CC(=O)c1ccc(NS(=O)(=O)c2ccc(-c3cc(C)no3)s2)cc1 | inactive
Cc1cccc(CSc2nc3ccncc3n2Cc2ccc(C(=O)O)cc2)c1 | inactive
Cc1nn(C(C)C(=O)Nc2ccc(C(C)C)cc2)c(=O)c2c1sc1ccccc12 (stereo not given) | inactive
Cc1cccc(OCC(=O)N(Cc2ccc(C(C)C)cc2)Cc2ccco2)c1C | inactive
CCCCN(CC)CCCNC(=O)c1nn(C)c2c1CSc1ccccc1-2 | inactive
COc1ccc(-c2nc(CN3CCC(C(=O)NCc4ccccc4)CC3)c(C)o2)cc1OC | inactive
Cc1[nH]c2ccccc2c1C(=O)C(=O)N(C)c1ccccc1 | inactive

SMILES | Potency
Cn1c(=O)c2sccc2n2c(CCC(=O)NCc3ccccc3Cl)nnc12 | inactive
COc1c(O)ccc2c1CN1CCc3cc4c(cc3C1C2)OCO4 (stereo not given) | 14.1 µM (active)
CCN(CC)S(=O)(=O)c1cc(C(=O)Nc2cc(S(=O)(=O)N3CCOCC3)ccc2N2CCCC2)ccc1F | inactive
Cc1onc(C(=O)Nc2ccc3c(c2)OCO3)c1[N+](=O)[O-] | inactive
Cc1cccc(-n2ncc(C(=O)N3CCc4ccccc4C3)c2C2CCN(C(=O)OC(C)(C)C)CC2)c1 | inactive
Cc1ccc(S(=O)(=O)N(CC(=O)Nc2ccc(Cl)cc2Cl)c2ccccc2C)cc1 | inactive
CCOCCCNC(=O)c1c(NC(=O)c2nc(SC)ncc2Cl)sc2c1CCCC2 | inactive
O=C(NCCCN1CCCCC1)c1ccc2c(c1)NC(=O)C(N1CCOCC1)S2 (stereo not given) | inactive
CCOC(=O)c1c(NC(=O)c2cc(CC)on2)sc(C(C)=O)c1C | inactive
C/C(=N\NC(=O)Cc1ccc(Cl)cc1)c1ccccn1 | 3.98 µM (active)
CCOC(=O)CN1CCC(c2ccccc2)CC1 | inactive
CC(C)c1ccc(NC(=O)c2cc(S(=O)(=O)N3CCc4ccccc4C3)ccc2F)cc1 | inactive
COc1ccc(S(=O)(=O)n2nc(C)c(S(=O)(=O)N3CCCCCC3)c2C)cc1 | inactive
COc1ccc(NC(=S)NC2CCS(=O)(=O)C2)cc1 (stereo not given) | inactive
C[C@]12c3[nH]c4ccc(Cl)cc4c3CCN1C(=O)[C@@H](CC(=O)NCCCn1ccnc1)C[C@@H]2C(=O)N1CCOCC1 | inactive
CCOC(=O)c1ccccc1NC(=O)c1sc2nc(-c3ccc(F)cc3)cn2c1C | inactive
CCOC(=O)c1ccc(-c2ccc(/C=C(\C#N)C(=O)Nc3ccc(C)cc3)o2)cc1 | inactive
CCc1ccc(-n2nc(C)c3c(C)cc(=O)n(CC(=O)Nc4ccc(F)cc4C)c32)cc1 | inactive
Oc1ccc(Cl)cc1C1C=C(c2ccc3c(c2)OCO3)NC(c2ccc(F)c(Br)c2)N1 (stereo not given) | 10 µM (active)
O=C(CNS(=O)(=O)c1cccc(C(F)(F)F)c1)Nc1ccccc1F | inactive
